# Records with an inconclusive call do not appear. Where a call stands in place of a potency, no number is given. The source made the active and inactive calls. The call rests on the fitted dose curve; in most records, active means well fitted inhibition curve with a large enough effect; inconclusive means small, poorly fitted or top-dose-only effect; inactive means flat fitted curve, though single readings scatter.
# How the values were obtained:
# Assay in all cases: qHTS profiling for inhibitors of Plasmodium falciparum proliferation (AID 504749); further: nearly all actives have a fitted effect of over 60% in size
# Conditions in all cases: P. falciparum in erythrocytes, SYBR Green DNA, 72 h; series mostly up to 28.7 µM
# [1] = tested on: DFO2036
# Outline: (§1)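 Infected RBCs, 0.3% parasitemia/2.5% Hct final; cpd 72 h, 37 C, 5% CO2; lysis buffer with saponin/triton/SYBR Green I, o/n RT dark; FI 485/535; norm. to artemisinin (0.29 uM) and DMSO.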
# [2] = tested on: DIV14
# Outline: as §1
# [3] = tested on: DIV17
# Outline: as §1
# [4] = tested on: DIV30
# Outline: as §1
# [5] = tested on: Dd2
# Outline: as §1
# [6] = tested on: ECU
# Outline: as §1
# [7] = tested on: FAB9
# Outline: as §1
# [8] = tested on: GB4
# Outline: as §1
# [9] = tested on: HB3
# Outline: as §1
# [10] = tested on: ICS
# Outline: as §1
# Potency means the concentration at half of the fitted maximal effect.
Structure (SMILES),Potency [1],Potency [2],Potency [3],Potency [4],Potency [5],Potency [6],Potency [7],Potency [8],Potency [9],Potency [10]
c1ccc(-c2nc[nH]c2-c2ccccc2)cc1,inactive,inactive,inactive,inactive,inactive,inactive,inactive,inactive,inactive,inactive
C[N+]1(CC2COC(c3ccccc3)(C3CCCCC3)O2)CCCCC1 (configuration not stated),7940 nM (active),6010 nM (active),6010 nM (active),6750 nM (active),7080 nM (active),4470 nM (active),3160 nM (active),3380 nM (active),4470 nM (active),4470 nM (active)
CC1=C(C(=O)O)N2C(=O)[C@@H](NC(=O)[C@H](N)c3ccccc3)[C@H]2SC1,inactive,inactive,inactive,inactive,inactive,inactive,inactive,inactive,inactive,inactive
Nc1ccc(S(=O)(=O)NCc2ccccc2)cc1,inactive,inactive,inactive,inactive,inactive,inactive,inactive,inactive,inactive,inactive
CC(=O)OCC(=O)[C@H]1CC[C@H]2[C@@H]3CCC4=CC(=O)CC[C@]4(C)[C@H]3CC[C@]12C,inactive,inactive,inactive,inactive,inactive,inactive,inactive,inactive,inactive,
Nc1nc(N)c(-c2ccccc2)s1,inactive,inactive,inactive,inactive,inactive,inactive,inactive,inactive,inactive,inactive
CCOc1cc(OCC)c(C(=O)CCC(=O)O)cc1OCC,inactive,inactive,inactive,inactive,inactive,inactive,inactive,inactive,inactive,inactive
Cc1cccc(C)c1NC(=O)CN1CCCC1,inactive,inactive,inactive,inactive,inactive,inactive,inactive,inactive,inactive,inactive
FC1(F)C(F)(F)C(F)(F)C2(F)C(F)(F)C(F)(F)C(F)(F)C(F)(F)C2(F)C1(F)F (configuration not stated),inactive,inactive,inactive,inactive,inactive,inactive,inactive,inactive,inactive,inactive
CCOC(=O)C(C#N)=C(c1ccccc1)c1ccccc1,inactive,inactive,inactive,inactive,inactive,inactive,inactive,inactive,inactive,inactive
NC(=S)N/N=C/c1cccnc1,inactive,inactive,inactive,inactive,inactive,inactive,inactive,inactive,inactive,inactive
CC(=O)OC[C@H]1O[C@@H](n2ncc(=O)[nH]c2=O)[C@H](OC(C)=O)[C@@H]1OC(C)=O,inactive,inactive,inactive,inactive,inactive,inactive,inactive,inactive,inactive,inactive
C#C[C@]1(O)CC[C@H]2[C@@H]3CCc4cc(OC)ccc4[C@H]3CC[C@@]21C,inactive,inactive,inactive,inactive,inactive,inactive,inactive,inactive,inactive,
Cl/C(=C\n1cncn1)c1ccc(Cl)cc1Cl,inactive,inactive,inactive,inactive,inactive,inactive,inactive,inactive,inactive,
O=S(=O)(O)c1ccc(O)cc1,inactive,inactive,inactive,inactive,inactive,inactive,inactive,inactive,inactive,inactive
NCCNC(=O)c1ccc(Cl)cn1,inactive,inactive,inactive,inactive,inactive,inactive,inactive,inactive,inactive,inactive
Cc1ccccc1OCC(O)CO (configuration not stated),inactive,inactive,inactive,inactive,inactive,inactive,inactive,inactive,inactive,inactive
NS(=O)(=O)Cc1noc2ccccc12,inactive,inactive,inactive,inactive,inactive,inactive,inactive,inactive,inactive,inactive
CCCCNC(=O)NS(=O)(=O)c1ccc(N)cc1,inactive,inactive,inactive,inactive,inactive,inactive,inactive,inactive,inactive,inactive
CNCCc1ccccn1,inactive,inactive,inactive,inactive,inactive,inactive,inactive,inactive,inactive,inactive
Cc1cc(C)cc(OCC2CNC(=O)O2)c1 (configuration not stated),inactive,inactive,inactive,inactive,inactive,inactive,inactive,inactive,inactive,inactive
CCCCCCCC/C=C\CCCCCCCCN,inactive,inactive,inactive,inactive,inactive,inactive,inactive,inactive,inactive,inactive
CCCN(CCC)S(=O)(=O)c1ccc(C(=O)O)cc1,inactive,inactive,inactive,inactive,inactive,inactive,inactive,inactive,inactive,inactive

Structure (SMILES),Potency [1],Potency [2],Potency [3],Potency [4],Potency [5],Potency [6],Potency [7],Potency [8],Potency [9],Potency [10]
COc1ccccc1N1CCN(CCCCNC(=O)c2ccc(-c3ccc(C(C)=O)cc3)cc2)CC1,inactive,inactive,inactive,inactive,inactive,inactive,inactive,inactive,inactive,14100 nM (active)
N#CCC(=O)NN,inactive,inactive,inactive,inactive,inactive,inactive,inactive,inactive,inactive,inactive
O=C1C(=O)c2ccccc2C(O)=C1C1CCC(c2ccc(Cl)cc2)CC1 (configuration not stated),3.2 nM (active),6.4 nM (active),9.1 nM (active),5.1 nM (active),3.5 nM (active),3.2 nM (active),3.2 nM (active),4.1 nM (active),2.8 nM (active),2 nM (active)
FC(F)(F)C(F)(F)C(F)(F)C(F)(F)C(F)(F)C(F)(F)C(F)(F)C(F)(F)Br,inactive,inactive,inactive,inactive,inactive,inactive,inactive,inactive,inactive,inactive
CC(C)Cn1cnc2c1c(=O)n(C)c(=O)n2C,inactive,inactive,inactive,inactive,inactive,inactive,inactive,inactive,inactive,inactive
C[C@@H](O)[C@H]1C(=O)N2C(C(=O)O)=C(S[C@@H]3CN[C@H](CNS(N)(=O)=O)C3)[C@H](C)[C@H]12,inactive,inactive,inactive,inactive,inactive,inactive,inactive,inactive,inactive,inactive
O[C@@H](c1cc(C(F)(F)F)nc2c(C(F)(F)F)cccc12)[C@H]1CCCCN1,35.5 nM (active),33.8 nM (active),33.8 nM (active),33.8 nM (active),28.2 nM (active),12.6 nM (active),70.8 nM (active),26.9 nM (active),56.2 nM (active),8.9 nM (active)
Cc1ccc(O)c([C@H](CCN(C(C)C)C(C)C)c2ccccc2)c1,5010 nM (active),1350 nM (active),1200 nM (active),6010 nM (active),2510 nM (active),3980 nM (active),8910 nM (active),1510 nM (active),7940 nM (active),1000 nM (active)
COc1ccc(CN(CCN(C)C)c2ncccn2)cc1,inactive,inactive,inactive,inactive,inactive,inactive,inactive,9530 nM (active),inactive,inactive
C#C[C@]1(O)CC[C@H]2[C@@H]3CCC4=CC(=O)CC[C@@H]4[C@H]3CC[C@@]21CC,inactive,inactive,inactive,inactive,inactive,inactive,inactive,inactive,,
C=CCN1CCc2nc(N)sc2CC1,inactive,inactive,inactive,inactive,inactive,inactive,inactive,inactive,inactive,
COc1cc(C(=O)NCc2ccc(OCCN(C)C)cc2)cc(OC)c1OC,inactive,inactive,inactive,inactive,inactive,inactive,inactive,inactive,inactive,inactive
NC(N)=NCc1cccc(I)c1,inactive,inactive,inactive,inactive,inactive,inactive,inactive,inactive,inactive,
O=C1C(O)=C(O)C(=O)C(O)=C1O,inactive,inactive,inactive,inactive,10000 nM (active),inactive,inactive,inactive,inactive,
Cc1c(-c2ccccc2)oc2c(C(=O)OCCN3CCCCC3)cccc2c1=O,inactive,inactive,inactive,inactive,inactive,inactive,inactive,inactive,inactive,inactive
O=C(O)C(Cc1cc(I)c(O)c(I)c1)c1ccccc1 (configuration not stated),inactive,inactive,inactive,inactive,inactive,inactive,inactive,inactive,inactive,inactive
C/C=C/C=N/NC(=O)c1ccncc1,inactive,inactive,inactive,inactive,inactive,inactive,inactive,inactive,inactive,inactive
CCN1/C(=C/C=C/c2sc3ccccc3[n+]2CC)Sc2ccccc21,100 nM (active),478 nM (active),478 nM (active),675 nM (active),112 nM (active),224 nM (active),282 nM (active),301 nM (active),251 nM (active),100 nM (active)
COc1cc(C)nc(-n2nc(C)cc2OC)n1,inactive,inactive,inactive,inactive,inactive,inactive,inactive,inactive,inactive,inactive
CCCCCCCCCCCCCCCCO,inactive,inactive,inactive,inactive,inactive,inactive,inactive,inactive,inactive,inactive
Cc1cc(NS(=O)(=O)c2ccc(N)cc2)nc(C)n1,inactive,inactive,inactive,inactive,inactive,inactive,inactive,inactive,inactive,inactive
CCCCC(CC)COC(=O)/C=C/c1ccc(OC)cc1 (configuration not stated),inactive,inactive,inactive,inactive,inactive,inactive,inactive,inactive,inactive,inactive
NC(=O)n1c(O)c(C(=O)c2cccs2)c2cc(Cl)ccc21,inactive,inactive,inactive,inactive,inactive,inactive,inactive,inactive,inactive,inactive

# Reference: PubChem BioAssay (NCATS)
